The record followed here is paper PMC7862700, “An all-to-all approach to the identification of sequence-specific readers for epigenetic DNA modifications on cytosine”.

Assay in all cases: DAPPL (digital affinity profiling via proximity ligation, sequencing); 10 mM Tris-HCl pH 7.5, 50 mM NaCl, 1 mM DTT, 4% glycerol, room temperature, 30 min; GST-TFs on glutathione beads, 16-mer random dsDNA library, 0.1% formaldehyde crosslink after washing; high values mean tight binding
Settings in all cases: protein: recombinant; tags: N-terminal GST; dsDNA, one strand shown

One assay addresses T1, SPIC (Homo sapiens, UniProt Q8N5J4 1-248).
T1 sequence: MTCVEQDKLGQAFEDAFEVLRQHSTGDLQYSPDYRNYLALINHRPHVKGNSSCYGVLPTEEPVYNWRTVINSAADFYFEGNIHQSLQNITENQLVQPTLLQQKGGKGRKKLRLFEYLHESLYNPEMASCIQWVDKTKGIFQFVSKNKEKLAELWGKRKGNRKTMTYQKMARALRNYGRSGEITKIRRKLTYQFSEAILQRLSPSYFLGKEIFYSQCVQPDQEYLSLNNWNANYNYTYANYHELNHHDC
In outline:
(§1)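 Each value of binding signal is a hexamer's read frequency for a factor divided by the same hexamer's frequency in the tag-only sample. Barcoded, bead-captured GST fusions of human transcription factors made in yeast were pooled with that sample and incubated with 200 nmole of a random double-stranded 16-mer DNA library in Tris/NaCl/DTT/glycerol buffer at room temperature for 30 min. Washing, 0.1% formaldehyde crosslinking, proximity ligation, PCR and Illumina NextSeq500 sequencing followed.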

The next assay addresses ELF4 (Homo sapiens, UniProt Q99607 1-663). In outline: as §1
For a further assay, the target named is T2, ELK4 (Homo sapiens, UniProt P28324-2 1-405).
T2 sequence: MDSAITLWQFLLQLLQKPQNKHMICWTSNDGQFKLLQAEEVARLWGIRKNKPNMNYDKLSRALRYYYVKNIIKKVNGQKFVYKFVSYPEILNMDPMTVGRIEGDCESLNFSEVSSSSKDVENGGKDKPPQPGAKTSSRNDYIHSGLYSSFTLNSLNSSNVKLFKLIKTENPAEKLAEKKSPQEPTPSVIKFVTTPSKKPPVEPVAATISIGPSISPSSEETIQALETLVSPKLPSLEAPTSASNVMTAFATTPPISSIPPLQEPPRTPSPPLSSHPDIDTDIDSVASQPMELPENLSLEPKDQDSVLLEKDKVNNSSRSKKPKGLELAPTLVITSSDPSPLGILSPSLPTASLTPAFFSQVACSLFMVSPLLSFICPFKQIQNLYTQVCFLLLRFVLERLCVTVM
Put shortly: as §1

Another assay concerns the target T3, ETV2 (Homo sapiens, UniProt O00321 1-342).
T3 sequence: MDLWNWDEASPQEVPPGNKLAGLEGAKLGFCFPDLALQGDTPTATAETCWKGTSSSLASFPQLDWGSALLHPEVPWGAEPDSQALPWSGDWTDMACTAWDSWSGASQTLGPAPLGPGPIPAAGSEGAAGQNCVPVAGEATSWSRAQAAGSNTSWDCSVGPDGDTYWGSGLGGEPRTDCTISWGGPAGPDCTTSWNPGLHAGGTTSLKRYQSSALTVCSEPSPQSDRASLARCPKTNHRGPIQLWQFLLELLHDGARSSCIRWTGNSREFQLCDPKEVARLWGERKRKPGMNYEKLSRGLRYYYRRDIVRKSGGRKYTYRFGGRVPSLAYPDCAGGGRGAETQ
In outline:
as §1

A further assay has as its target ETV1 (Homo sapiens, UniProt P50549 1-477). Put shortly: as §1
Another assay addresses T4, ERF (Homo sapiens, UniProt P50548 1-548).
T4 sequence: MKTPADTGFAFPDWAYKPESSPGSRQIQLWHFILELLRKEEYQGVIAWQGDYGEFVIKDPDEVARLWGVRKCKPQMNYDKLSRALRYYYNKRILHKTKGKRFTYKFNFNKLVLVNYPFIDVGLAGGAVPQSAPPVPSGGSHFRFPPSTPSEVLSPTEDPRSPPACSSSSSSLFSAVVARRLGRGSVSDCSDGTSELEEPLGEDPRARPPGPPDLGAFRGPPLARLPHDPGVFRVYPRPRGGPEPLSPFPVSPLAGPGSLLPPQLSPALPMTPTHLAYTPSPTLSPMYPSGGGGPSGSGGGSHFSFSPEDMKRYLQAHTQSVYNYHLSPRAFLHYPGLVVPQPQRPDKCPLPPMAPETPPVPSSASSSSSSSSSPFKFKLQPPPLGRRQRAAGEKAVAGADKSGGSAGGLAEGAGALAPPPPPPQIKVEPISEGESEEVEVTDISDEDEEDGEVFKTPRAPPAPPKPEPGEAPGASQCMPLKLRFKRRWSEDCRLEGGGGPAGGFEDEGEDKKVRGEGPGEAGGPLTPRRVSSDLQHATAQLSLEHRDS
Put shortly: as §1

A further assay addresses T5, SPDEF (Homo sapiens, UniProt O95238 1-335).
T5 sequence: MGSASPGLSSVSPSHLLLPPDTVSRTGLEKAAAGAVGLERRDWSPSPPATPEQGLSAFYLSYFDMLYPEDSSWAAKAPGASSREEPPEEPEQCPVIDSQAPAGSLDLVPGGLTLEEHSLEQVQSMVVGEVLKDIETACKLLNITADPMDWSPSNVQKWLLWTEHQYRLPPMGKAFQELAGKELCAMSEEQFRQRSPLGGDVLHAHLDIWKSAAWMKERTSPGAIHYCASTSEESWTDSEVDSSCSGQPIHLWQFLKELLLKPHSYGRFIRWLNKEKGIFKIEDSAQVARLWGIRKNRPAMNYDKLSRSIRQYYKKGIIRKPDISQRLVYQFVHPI
In outline: as §1

The target of the next assay is T6, ETV7 (Homo sapiens, UniProt Q9Y603 1-341).
T6 sequence: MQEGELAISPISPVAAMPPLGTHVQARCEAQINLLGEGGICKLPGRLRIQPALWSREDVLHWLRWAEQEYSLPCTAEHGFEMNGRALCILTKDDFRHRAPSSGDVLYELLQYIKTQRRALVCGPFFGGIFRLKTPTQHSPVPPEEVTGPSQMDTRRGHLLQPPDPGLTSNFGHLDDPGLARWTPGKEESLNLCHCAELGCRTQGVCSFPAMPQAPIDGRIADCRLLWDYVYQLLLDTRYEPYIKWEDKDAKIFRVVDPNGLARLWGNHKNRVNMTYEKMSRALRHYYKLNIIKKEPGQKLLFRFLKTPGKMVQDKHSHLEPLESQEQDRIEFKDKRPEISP
In outline:
as §1

In another assay the target is T7, ELF5 (Homo sapiens, UniProt Q9UKW6-2 1-255).
T7 sequence: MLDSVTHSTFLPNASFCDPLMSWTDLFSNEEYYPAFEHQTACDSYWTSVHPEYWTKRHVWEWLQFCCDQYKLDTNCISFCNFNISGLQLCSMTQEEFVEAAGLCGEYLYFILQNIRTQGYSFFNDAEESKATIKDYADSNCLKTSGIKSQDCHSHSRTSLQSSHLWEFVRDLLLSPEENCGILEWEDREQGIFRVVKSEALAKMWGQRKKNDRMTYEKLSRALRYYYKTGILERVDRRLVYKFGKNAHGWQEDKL
Put shortly: as §1

The target of a further assay is T8, ETV3 (Homo sapiens, UniProt P41162-2 1-143).
T8 sequence: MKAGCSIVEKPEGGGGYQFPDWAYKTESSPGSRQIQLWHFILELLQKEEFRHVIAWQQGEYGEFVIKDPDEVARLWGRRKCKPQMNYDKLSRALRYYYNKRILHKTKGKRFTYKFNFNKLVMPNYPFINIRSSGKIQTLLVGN
In outline:
as §1

A further assay addresses ETV6 (Homo sapiens, UniProt P41212 1-452). In outline: as §1

Chain of ETV6 (P41212 whole entry): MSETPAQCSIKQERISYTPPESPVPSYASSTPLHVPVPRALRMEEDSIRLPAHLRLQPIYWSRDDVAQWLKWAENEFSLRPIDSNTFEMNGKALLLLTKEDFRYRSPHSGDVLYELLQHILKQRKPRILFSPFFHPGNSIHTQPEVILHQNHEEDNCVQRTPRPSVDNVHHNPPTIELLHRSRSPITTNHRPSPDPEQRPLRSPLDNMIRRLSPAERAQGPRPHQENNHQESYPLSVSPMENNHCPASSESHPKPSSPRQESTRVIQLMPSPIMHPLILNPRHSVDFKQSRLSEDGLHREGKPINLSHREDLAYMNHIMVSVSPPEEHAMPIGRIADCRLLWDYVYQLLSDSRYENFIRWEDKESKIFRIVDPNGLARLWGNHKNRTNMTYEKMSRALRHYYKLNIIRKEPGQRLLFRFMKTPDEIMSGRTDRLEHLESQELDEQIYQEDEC
Chain of ETV1 (P50549 whole entry): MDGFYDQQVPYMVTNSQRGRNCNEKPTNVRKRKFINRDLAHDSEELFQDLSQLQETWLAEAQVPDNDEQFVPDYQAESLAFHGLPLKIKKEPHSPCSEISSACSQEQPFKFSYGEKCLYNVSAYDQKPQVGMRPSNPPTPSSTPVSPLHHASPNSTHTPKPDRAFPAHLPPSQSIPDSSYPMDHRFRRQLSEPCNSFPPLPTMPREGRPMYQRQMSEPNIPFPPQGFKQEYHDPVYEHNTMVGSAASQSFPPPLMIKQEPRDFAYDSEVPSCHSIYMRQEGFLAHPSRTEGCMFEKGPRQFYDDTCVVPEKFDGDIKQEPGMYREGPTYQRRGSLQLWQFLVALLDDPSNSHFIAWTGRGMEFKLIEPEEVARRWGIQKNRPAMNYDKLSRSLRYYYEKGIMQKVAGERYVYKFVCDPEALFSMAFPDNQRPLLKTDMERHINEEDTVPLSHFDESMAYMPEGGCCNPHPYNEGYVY
Chain of ELF4 (Q99607 whole entry): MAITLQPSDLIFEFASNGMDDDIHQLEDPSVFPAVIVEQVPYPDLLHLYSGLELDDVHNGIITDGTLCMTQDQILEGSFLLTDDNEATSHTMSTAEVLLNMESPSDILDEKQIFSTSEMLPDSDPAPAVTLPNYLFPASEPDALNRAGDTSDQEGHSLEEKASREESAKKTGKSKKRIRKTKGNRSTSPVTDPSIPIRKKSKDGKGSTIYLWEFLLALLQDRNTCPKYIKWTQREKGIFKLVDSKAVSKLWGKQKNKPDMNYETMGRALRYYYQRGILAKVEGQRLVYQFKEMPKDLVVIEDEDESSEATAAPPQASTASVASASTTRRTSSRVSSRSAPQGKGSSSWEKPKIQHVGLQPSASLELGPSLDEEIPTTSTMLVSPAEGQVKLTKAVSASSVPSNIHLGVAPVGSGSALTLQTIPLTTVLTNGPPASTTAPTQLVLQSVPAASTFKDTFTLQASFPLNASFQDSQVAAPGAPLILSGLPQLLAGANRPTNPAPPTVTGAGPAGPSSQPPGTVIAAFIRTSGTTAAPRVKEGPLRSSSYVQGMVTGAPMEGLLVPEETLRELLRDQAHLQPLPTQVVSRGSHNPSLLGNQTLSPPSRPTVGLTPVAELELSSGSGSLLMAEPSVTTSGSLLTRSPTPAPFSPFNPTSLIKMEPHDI

Turning to ACCACG, the binding signal with SPIC is 1.08 fold enrichment (6-mer frequency, TF over GST control); with ELF4, 1.05 fold enrichment (6-mer frequency, TF over GST control); with ELK4 it was 1.11 fold enrichment (6-mer frequency, TF over GST control); with ETV2 it was 1.09 fold enrichment (6-mer frequency, TF over GST control); with ETV1, 1.05 fold enrichment (6-mer frequency, TF over GST control); in the assay with ERF, 1.03 fold enrichment (6-mer frequency, TF over GST control). The binding signal in the assay with SPDEF was 1.06 fold enrichment (6-mer frequency, TF over GST control); with ETV7 it was 1.04 fold enrichment (6-mer frequency, TF over GST control); with ELF5, 1.02 fold enrichment (6-mer frequency, TF over GST control); with ETV3, 1.04 fold enrichment (6-mer frequency, TF over GST control); in the assay with ETV6, 1.02 fold enrichment (6-mer frequency, TF over GST control).
